Experimental findings from PubChem BioAssay (Tox21) are described below.

“And” between values parts separate entries of the source, which are not always exact repeats. Equal entries are not always repeated. Inconclusive results are not listed. Entries that show only a call come without a potency. Some compounds were tested as several samples or in several runs, with calls that do not always agree. The source made the active and inactive calls. The call rests on the fitted dose curve; in most records, active means well fitted inhibition curve with a large enough effect in the repeat runs; inconclusive means weak or mixed curves; inactive means no such curve, though single readings can be large or run the other way.
Potency means the concentration at half of the fitted maximal effect.

Chain of Cytochrome P450 2D6 (Homo sapiens) (P10635 whole entry, looked up): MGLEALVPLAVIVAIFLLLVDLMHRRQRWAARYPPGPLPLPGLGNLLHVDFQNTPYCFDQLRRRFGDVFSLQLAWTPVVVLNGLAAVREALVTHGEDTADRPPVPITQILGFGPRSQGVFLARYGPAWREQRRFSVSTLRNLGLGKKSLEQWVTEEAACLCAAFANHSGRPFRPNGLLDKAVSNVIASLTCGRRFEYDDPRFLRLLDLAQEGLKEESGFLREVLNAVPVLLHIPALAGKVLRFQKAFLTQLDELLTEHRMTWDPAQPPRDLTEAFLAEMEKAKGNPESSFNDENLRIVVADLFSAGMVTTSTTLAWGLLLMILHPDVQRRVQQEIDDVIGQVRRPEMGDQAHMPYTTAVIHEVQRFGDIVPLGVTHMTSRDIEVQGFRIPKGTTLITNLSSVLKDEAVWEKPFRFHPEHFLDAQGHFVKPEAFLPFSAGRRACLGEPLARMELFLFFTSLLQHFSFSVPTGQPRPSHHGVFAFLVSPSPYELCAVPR

The target in this test is Cytochrome P450 2D6 (Homo sapiens) (UniProt P10635). Kind of test: Cytochrome P450 Family 2 Subfamily D Member 6 (CYP2D6) small molecule antagonists: luciferase reporter qHTS assay (AID 1671196). Further: nearly all actives have a fitted effect of over 50% in size. As to conditions: P450-Glo CYP2D6 enzyme assay, luciferin luminescence, 1 h; series mostly up to 115 µM. An excerpt:
U.S. Tox21 Program National Center for Advancing Translational Sciences [NCATS] U.S. Environmental Protection Agency [EPA] National Institutes of Environmental Health Sciences [NIEHS] National Toxicology Program [NTP] U.S. Food and Drug Administration [FDA] Tox21 Assay Overview: Cytochrome P450 (CYP) enzymes are membrane-bound hemeproteins that play a key role in metabolism of drugs and xenobiotics. Evaluation of the effect of chemicals on CYP isozymes is useful to minimize the adverse drug reactions and toxicities in drug development process. Tox21 chemicals were tested for their effect on CYP enzyme activities by using P450-Glo (TM) screening systems (Promega Corporation, Madison, WI). These systems provide a luminescent method containing proluciferin substrates and are converted to luciferin products by CYP isozymes. The luciferin products formed are detected with a luciferin detection reagent, and the amount of light produced is proportional to CYP activity. P450-Glo (TM) CYP2D6 screening system (Catalog. No. V9890) was used to detect the compounds that interfere in CYP2D6 activity.
Tox21 Assay Protocol Summary: Two ul of enzyme-substrate mix was dispensed into medium binding white/solid 1536-well plates (Greiner Bio-One North America Inc., Monroe, NC) using a BioRaptr Flying Reagent Dispenser (FRD, Beckman Coulter, Brea, CA). […] The assay plates were incubated at room temperature for 10 min. Then 2 ul of NADPH regeneration solution was added to each well of the assay plates using an FRD and incubated at room temperature for 1 h. The reaction was stopped by adding 4 ul of detection reagent using an FRD and after 20 min incubation at room temperature the luminescence signal was measured using a ViewLux plate reader (Perkin Elmer, Shelton, CT). Data were expressed as relative luminescence units.
(In general: A reporter such as luciferase makes a cellular process visible.)
Regarding `CCCCC(CC)CO` (stereo not given), the Potency result is “inactive”.
In the case of `CCCCCCCCCCCCS`, the Potency entry is “inactive”.
On to `CC1=C(C)S(=O)(=O)CCS1(=O)=O`, for which the Potency entry is “inactive”.
`C=C(C)C(=O)OCCOCCOCCOC(=O)C(=C)C`: the Potency was 20 µM (active) and inactive.
On to `COc1ccc(NC(C)=O)cc1N`, for which the Potency result was “inactive”.
Turning to `CC(O)COCC(C)O` (stereo not given), the Potency entry is “inactive”.
For the compound `O=C(O)c1cc(=O)c2c(OCC(O)COc3cccc4oc(C(=O)O)cc(=O)c34)cccc2o1`, the Potency result is “inactive”.
With `CC1CCC(C(C)C)C(O)C1` (stereo not given), the Potency entry is “inactive”.
Then `O=P(OC(CCl)CCl)(OC(CCl)CCl)OC(CCl)CCl`, with 39.7 µM (active) and 35.6 µM (active).
Consider `Nc1cc([N+](=O)[O-])ccc1O`, for which the Potency entry is “inactive”.
As for `CC(c1cc2ccccc2s1)N(O)C(N)=O` (stereo not given), the Potency entry is “inactive”.
With `CCCCC(CC)COC(=O)CCCCC(=O)OCC(CC)CCCC` (stereo not given), the Potency entry is “inactive”.
As for `CC(=O)Nc1ccccc1`, the Potency entry was “inactive”.
Regarding `C=C(C)C(=O)Nc1ccc(Cl)c(Cl)c1`, the Potency result is “inactive”.
As to `Cc1cc(C)c(C)cc1C`, the Potency result was “inactive”.
In the case of `CCc1ccc(CCOc2ccc(CC3SC(=O)NC3=O)cc2)nc1` (stereo not given), the Potency result is “inactive”.
For the compound `Cc1ccc(N(C)C)cc1`, the Potency entry is “inactive and 35.6 µM (active)”.
In the case of `c1ccc2c(c1)ccc1ccccc12`, the Potency entry is “inactive”.
For the compound `CC(C)(N)CO`, the Potency entry is “inactive”.
`OC[C@H]1O[C@@](CO)(O[C@H]2O[C@H](CO)[C@@H](O)[C@H](O)[C@H]2O)[C@@H](O)[C@@H]1O`: the Potency result is “inactive”.
Take `CCCCCCCCCCCCOCCO`: the Potency result is “inactive”.
As to `CCCC(C)=O`, the Potency result is “inactive”.
In the case of `COc1ccc(Cl)cc1C(=O)NCCc1ccc(S(=O)(=O)NC(=O)NC2CCCCC2)cc1`, the Potency result is “inactive”.
For `CCCCC(CC)COC(=O)C(C#N)=C(c1ccccc1)c1ccccc1` (stereo not given), the Potency is 5.03 µM (active) and 5.49 µM (active).
Regarding `CC(=O)c1ccccc1`, the Potency entry was “inactive”.
In the case of `CCCCCCCCCCCCCCCO`, the Potency result was “inactive”.
`CC(=O)CC(=O)Nc1ccccc1`: the Potency entry was “inactive”.
To `O=C(O)c1ccc2c(c1)C(=O)OC2=O` belongs “inactive”.
Consider `O=C(O)c1cc(C(=O)O)cc(S(=O)(=O)O)c1`, for which the Potency is 36 µM (active).
As to `CC(C)(C)[C@@H](O)[C@@H](Cc1ccc(Cl)cc1)n1cncn1`, the Potency is 71 µM (active).
Turning to `CCCCCCOCCO`, the Potency result was “inactive”.
Turning to `CN(C)CCOCCN(C)C`, the Potency entry is “inactive”.
With `CCOC(=O)NNc1nncc2ccccc12`, the Potency is 35.6 µM (active).
To `C=C(C)C(=O)O[C@H]1C[C@@H]2CC[C@@]1(C)C2(C)C` belongs “inactive”; to `OCCOCCOCCO`, “inactive”; to `O=c1[nH]c(=O)n([C@H]2C[C@H](O)[C@@H](CO)O2)cc1Br`, “inactive”.
As to `CCC(O)OCCCOC` (stereo not given), the Potency entry is “inactive”.
For `O=C(O)[C@H](O)[C@@H](O)[C@H](O)[C@H](O)CO`, the Potency entry is “inactive”.
Take `CC(=O)OCC(=O)[C@@]12N=C(C)O[C@@H]1C[C@H]1[C@@H]3CCC4=CC(=O)C=C[C@]4(C)[C@H]3[C@@H](O)C[C@@]12C`: the Potency entry is “inactive”.
To `O=[N+]([O-])c1ccc(/C=C/c2ccc([N+](=O)[O-])cc2S(=O)(=O)O)c(S(=O)(=O)O)c1` belongs “inactive”.
